Reference: PubChem BioAssay (NCI)
The panel holds about 83,000 compounds, 20% with a hit somewhere; the sample as a whole holds those more often.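 The endpoint reported here, percent growth, reads 100 for growth as untreated, 0 for no net growth and -100 for all cells dead.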 Activity calls are given as the source filed them. Rule for the calls: active = growth percent below 10; inactive = the rest.

Test system: MDA-MB-468 breast
Test: NCI-60 one-dose screen, 48 h (100 = growth as untreated, 0 = no growth, -100 = all killed)
Conditions: 10 µM unless noted

Row | Structure (SMILES) | growth
1 | C=C1CC[C@@H]2[C@](C)(COC(C)=O)[C@H](OC(C)=O)CC[C@@]2(C)[C@@H]1CC(NCc1ccc(F)cc1)C1=CCOC1=O (stereo not given in full) | 27.5% (inactive)
2 | COCC(N)=O | 101% (inactive)
3 | Cn1cc(-c2csc(-c3c[nH]c4ccc(Br)cc34)n2)c2ccnc(Cl)c21 | 14% (inactive)
4 | Cn1cc(C(=O)c2nc(-c3c[nH]c4ccc(Br)cc34)no2)c2cc(F)ccc21 | 108% (inactive)
5 | CC(C)(O)C(=O)O | 108% (inactive)
6 | CCN(CCO)CC(C)Nc1ccc([N+](=O)[O-])c2sc3ccccc3c(=O)c12 (stereo not given) | 21% (inactive)
7 | COc1cc(-c2cc(=O)oc3cc(O)ccc23)cc(OC)c1OC | 74.2% (inactive)
8 | O=[N+]([O-])c1ccc(OCCCOc2ccccc2)cc1 | 104% (inactive)
9 | COc1cc(/C=C2\CN(C)C/C(=C\c3cc(CN4CCOCC4)c(O)c(OC)c3)C2=O)cc(CN2CCOCC2)c1O | 38.8% (inactive)
10 | COc1ccc(-c2cc3ccc(N(C)C)cc3nc2N)c(F)c1 | 4.96% (active)
11 | COc1cc2nc(Cl)nc(Nc3cccc(C(=O)/C=C/c4ccc(Br)cc4)c3)c2cc1OC | 85.7% (inactive)
12 | Cc1nc2sc(C(=O)Nc3cccc(Cl)c3)c(N)c2cc1C(O)c1ccccc1 (stereo not given) | 15.3% (inactive)
13 | COc1ccc(-c2cc(-c3ccc(N(C)C)cc3)nc(NC(=O)c3cccnc3)n2)cc1 | 106% (inactive)
14 | NC(CSC(c1ccccc1)(c1ccccc1)c1ccc2c(c1)OCO2)C(=O)O (stereo not given) | -56.6% (active)
15 | CCOCc1cc(C(C)(C)C)ccc1O | 94.3% (inactive)
16 | O=C(N/N=C\c1cc(Cl)ccc1O)c1ccncc1 | 36.9% (inactive)
17 | N#Cc1cncc(-c2ccc3ncnc(Nc4cccc(Cl)c4)c3c2)c1 | 9.34% (active)
18 | COc1cccc(CNc2nnc(C)c(C)n2)c1O | 91.7% (inactive)
19 | O=[N+]([O-])c1cc(S(=O)(=O)Oc2ccccc2)ccc1Cl | -78.1% (active)
20 | [2H]C1([2H])CCN(C(=O)C2CC2)c2cc(NS(=O)(=O)c3ccc(-c4cccc(C(N)=O)c4)cc3)ccc21 | -5.25% (active)

Row | Structure (SMILES) | growth
21 | CN(C)c1ncc(/C=C2\SC(=S)N(Cc3ccccc3Cl)C2=O)s1 | 95.6% (inactive)
22 | Cc1ccc(-c2n[nH]c(=O)c3noc(-c4ccc(C)cc4)c23)cc1 | -8.93% (active)
23 | CS(=O)(=O)c1ccc(C(=O)N/N=C/c2cccc3ccccc23)cc1 | 74.2% (inactive)
24 | C[C@@H](Nc1ncnc2ccc(-c3cnc(Cl)c(NS(C)(=O)=O)c3)cc12)c1ccccc1 | 30.8% (inactive)
25 | N=C(N)c1ccc(-c2ccc(-c3cncc4ccccc34)s2)s1 | -72% (active)
26 | COc1ccc(S(=O)(=O)Nc2cc(Sc3cccc4cccnc34)c(O)c3ccccc23)cc1 | -39.6% (active)
27 | CN(C)c1ccc(/C=C\N=Nc2ccc(Br)cc2)cc1 | 106% (inactive)
28 | S=C(c1ccc2c(c1)OCO2)N1CCN(c2ccccc2Cl)CC1 | 80.8% (inactive)
29 | COc1cc(/C=C/C(=O)N2c3ccccc3CC2C)c(OC)c2c1OCO2 (stereo not given) | 86.9% (inactive)
30 | COc1cc(CCC[P+](c2ccccc2)(c2ccccc2)c2ccccc2)c(OC)c(OC)c1OC | 30.3% (inactive)
31 | Cc1cscc(C)c1=S | 72.3% (inactive)
32 | CN1CCN(C(=O)[C@@]2(C)CC[C@]3(C)CC[C@]4(C)C(=CC[C@@H]5[C@@]6(C)CCC(=O)NC(C)(C)[C@@H]6CC[C@]54C)[C@@H]3C2)CC1 | 13.5% (inactive)
33 | CCN(Cc1ccc(CN(CC)C(=O)C(Br)Br)cc1)C(=O)C(Br)Br | 17.6% (inactive)
34 | Cc1ccsc1[C@H]1c2[nH]c3ccccc3c2C[C@H]2C(=O)N(CCCCCCC(=O)NO)CC(=O)N12 | 46.6% (inactive)
35 | C[n+]1c(-c2ccccc2)c2cc(N)ccc2c2ccccc21 | -15.4% (active)
36 | Cc1ccc2c(Cn3cc(CSc4nc5ccccc5o4)nn3)cc(=O)oc2c1 | 113% (inactive)
37 | COc1ccc(/C(C)=C(\c2ccc(OCCN3CCCCCC3)cc2)c2ccc(OC(=O)c3ccccc3)cc2)cc1 | 61.3% (inactive)
38 | CSc1nc(N)nc2c1ncn2C | 108% (inactive)
39 | Oc1c(C(Nc2cccc3ccccc23)c2ccccc2)ccc2cccnc12 (stereo not given) | 26.7% (inactive)
40 | CCc1nc2ccc(Cc3ccc(C(=O)NO)cc3)cc2c(=O)n1CCc1ccccc1 | -65.1% (active)
